The results in this text go back to PubChem BioAssay (NCATS).

Assay [1] relates to Tov-21-G. As to the kind of experiment: Primary qHTS to identify gynecologic anti-cancer compounds using libraries of approved drugs and bioactive compounds (AID 1345084). Further: nearly all actives have a fitted effect of over 55% in size. The following applies: Gynecologic cancer cell panel viability, ATPlite luminescence, 48 h; series mostly up to 57.5 µM. An outline of the steps: (§1)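 48 h compound exposure at 37 C, 5% CO2; five-point qHTS. ATPlite luminescence readout of cell ATP.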
(In general: qHTS replaces the single test concentration by a dilution series.)

In assay [2] the test system is Tov112D. The description is as above. As to conditions: Gynecologic cancer cell panel viability, ATPlite luminescence, 48 h; series mostly up to 57.5 µM. The method, boiled down: as §1
For orientation: ATP-based viability assays read luminescence as a measure of living cells.

Records with an inconclusive call do not appear. A call without a number means that no potency is given here. The source made the active and inactive calls. The call rests on the fitted dose curve; in most records, active means well fitted cell-killing curve with a large enough effect; inconclusive means small, poorly fitted or top-dose-only effect, or effect the other way; inactive means flat fitted curve, though single readings scatter.
Potency means the concentration at half of the fitted maximal effect.

On to `CC/C=C\CC1C(=O)C=CC1(CCCCC1CCC(=O)O1)OC(C)=O` (stereo not drawn), for which the Potency entry in assay [1] and in assay [2] was “inactive” in each case.

Turning to `COc1cc(OC)c2c(=O)[nH]c(-c3cc(C)c(OCCO)c(C)c3)nc2c1`, the Potency result in assay [1] and in assay [2] was “inactive” throughout.

`CCc1cccc(CC)c1-n1c(C=C(C)C)c(C(=O)N2CCNCC2)cc(-c2nc(-c3ccc(C(F)(F)F)cc3)cs2)c1=O`: the Potency entry in assay [1] and in assay [2] was “inactive” in each case.

For the compound `Cc1cnc(-c2ccccc2C(C)C)nc1NCc1ccc(-n2ccnn2)cc1`, the Potency result in assay [1] and in assay [2] was “inactive” in each case.

For `O=C(Nc1cccnc1)c1cc(-c2ccnc(F)c2)ccc1OCc1ccccc1`, the Potency entry in assay [1] and in assay [2] was “inactive” in each case.

As for `Nc1nc2c(cnn2CCCc2ccc(O)cc2)c2nc(-c3ccco3)nn12`, the Potency result in assay [1] and in assay [2] was “inactive” in each case.

With `COc1ccccc1C(=O)Nc1cc2c(cc1N1CCCC1)n(C)c(=O)n2C`, the Potency entry in assay [1] and in assay [2] was “inactive” throughout.

As for `Cc1ccnn1-c1ccc(C(=O)N2CCN(S(=O)(=O)c3ccc(Cl)c(C(F)(F)F)c3)CC2)cc1`, the Potency result in assay [1] and in assay [2] was “inactive” throughout.

In the case of `C[C@@H]1O[C@@H](O[C@H]2[C@@H]3C=CO[C@@H](O[C@@H]4O[C@H](CO)[C@@H](O)[C@H](O)[C@H]4O)[C@@H]3[C@@]3(CO)O[C@@H]23)[C@H](O)[C@H](OC(=O)/C=C/c2ccccc2)[C@H]1O`, the Potency result in assay [1] and in assay [2] was “inactive” in each case.

As to `Nc1ncnc2c1nc(Cl)n2C1OC2COP(=O)(O)OC2C1O` (stereo not drawn), the Potency in assay [1] is 8.91 µM (active); in assay [2], 5.01 µM (active).

`NC(N)=N/N=C/c1ccccc1Cl`: the Potency result in assay [1] and in assay [2] was “inactive” throughout.

With `C=C1C(=O)OC[C@@H]1C/C=C(\C)CC1CC(C)C(=O)O1` (stereo partly drawn), the Potency entry in assay [1] and in assay [2] was “inactive” in each case.

On to `OC1(CN2CCC(COc3noc4cccc(O[C@@H]5CCOC5)c34)CC2)CCOCC1`, for which the Potency result in assay [1] and in assay [2] was “inactive” throughout.

Turning to `COC(=O)CC1OC(C)C2=C(O)c3c(O)cccc3C(=O)C23OC13` (stereo not drawn), the Potency in assay [1] and in assay [2] was 6.31 µM (active) in each case.

For the compound `CC(C)=C[C@@H]1[C@H](CO[C@@H]2O[C@H](CO)[C@@H](O)[C@H](O)[C@H]2O)C1(C)C`, the Potency result in assay [1] and in assay [2] was “inactive” each time.

For `CC(C)n1c(=O)c(C(=O)NC2CC3CCC(C2)N3C[C@@H](O)CN(C)S(C)(=O)=O)cc2ccccc21` (stereo partly drawn), the Potency entry in assay [1] and in assay [2] was “inactive” throughout.

In the case of `C=C1C(=O)O[C@@H]2/C=C(\CO)CC/C=C(/C=O)C[C@@H](O)[C@@H]12`, in assay [1], the Potency was 14.1 µM (active). Besides, the Potency result in assay [2] is “inactive”.

On to `NS(=O)(=O)Nc1ncnc(OCCOc2ncc(Br)cn2)c1-c1ccc(Br)cc1`, for which the Potency result in assay [1] and in assay [2] was “inactive” each time.

With `CC1(C)CCC(C)(C)c2cc(C#Cc3ccc(C(=O)O)cc3)ccc21`, the Potency entry in assay [1] and in assay [2] was “inactive” each time.

In the case of `COc1cc([C@H]2O[C@H](c3cc(OC)c4c(c3)OCO4)[C@H](C)[C@H]2C)cc(OC)c1OC`, the Potency result in assay [1] and in assay [2] was “inactive” throughout.

As for `CCC(=C(c1ccc(OCCN2CCCC2)cc1)c1ccc(OCCN2CCCC2)cc1)c1ccccc1`, the Potency entry in assay [1] and in assay [2] was “inactive” in each case.

As for `CC(C)C[C@@H]1NC(=O)[C@@H]2C[C@@]34C[C@@H]5[C@@]6(C)CCCC(C)(C)C6CC[C@@]5(C)N(c5ccccc53)[C@H]4N2C1=O` (stereo partly drawn), the Potency entry in assay [1] and in assay [2] was “inactive” each time.

Consider `CCOC(=O)CCNc1cc(N2CCc3ccccc3CC2)nc(-c2cccnc2)n1`, for which the Potency result in assay [1] and in assay [2] was “inactive” in each case.

Take `Cn1cc(-c2cnn3c(N)c(Br)c([C@@H]4CCCNC4)nc23)cn1`: the Potency entry in assay [2] is “inactive”.

Consider `CN1CCN(S(=O)(=O)c2ccc(-c3cnc(N)c(C(=O)Nc4cccnc4)n3)cc2)CC1`, for which, in assay [2], the Potency entry is “inactive”.

Consider `C=CC(=O)Nc1cc(-n2c(=O)ccc3cnc4ccc(-c5ccc(NS(C)(=O)=O)cc5)cc4c32)ccc1C`, for which the Potency result in assay [2] was “inactive”.

With `CN(C)C(=O)NC1(c2ccccc2)CCN(CCC[C@]2(c3ccc(Cl)c(Cl)c3)CCCN(C(=O)c3ccccc3)C2)CC1`, in assay [2], the Potency entry is “inactive”.

In the case of `CC(=O)Nc1nc(C)c(-c2nc(N3CCCC(O)C3)no2)s1` (stereo not drawn), in assay [2], the Potency result was “inactive”.

Take `C=C1C(=O)OC2CC(C)=C(C(C)CCCOC(C)=O)C(OC(=O)CC(C)CC)C12` (stereo not drawn): in assay [2], the Potency entry was “inactive”.

Regarding `COc1cc(N2CCOCC2)ccc1NC(=O)c1csc(-c2cccnc2)n1`, the Potency entry in assay [2] was “inactive”.

As to `C/C1=C\CCC2=CC(OC2=O)C(C)(C)/C=C/C1=O` (stereo not drawn), the Potency result in assay [2] was “inactive”.

For `CC(C)C[C@@H]1NC(=O)[C@@H](Cc2ccccc2)NC(=O)C(CCCCCC(=O)C2CO2)NC(=O)[C@@H]2CCCCN2C1=O` (stereo partly drawn), in assay [2], the Potency result was “inactive”.

As for `COc1cc(F)c(F)c(Nc2ccc(I)cc2F)c1NS(=O)(=O)C1(CC(O)CO)CC1` (stereo not drawn), the Potency result in assay [2] is “inactive”.

For the compound `C[C@H](Oc1cc(-n2cnc3ccc(CN4CCN(C)CC4)cc32)sc1C(N)=O)c1ccccc1C(F)(F)F`, in assay [2], the Potency was 7.94 µM (active).

Take `O=C(CN1C2=NCCN2c2ccccc21)c1ccc(-c2ccccc2)cc1`: the Potency result in assay [2] was “inactive”.

Regarding `O=c1nc(-c2ccccn2)sc2ccccc12`, in assay [2], the Potency entry is “inactive”.

Take `COc1ccc(C2=NC(c3ccc(Cl)cc3)C(c3ccc(Cl)cc3)N2C(=O)N2CCNC(=O)C2)c(OC(C)C)c1` (stereo not drawn): in assay [2], the Potency entry was “inactive”.

With `COc1cc2c(cc1OC)CN(C(=O)/C=C/c1c(-c3ccccc3)n(C)c3ncccc13)CC2`, the Potency result in assay [2] was “inactive”.

Consider `C[C@@H]1O[C@@H](O[C@H]2[C@H](OC(=O)[C@]34CCC(C)(C)C[C@H]3C3=CCC5[C@@]6(C)C[C@H](O)[C@H](O[C@@H]7O[C@H](CO)[C@@H](O)[C@H](O)[C@H]7O)[C@](CO)(C(=O)O)C6CC[C@@]5(C)[C@]3(C)C[C@H]4O)OC[C@H](O)[C@@H]2O)[C@H](O)[C@H](O)[C@H]1O[C@@H]1OC[C@@H](O)[C@H](O[C@@H]2OC[C@](O)(CO)[C@H]2O)[C@H]1O` (stereo partly drawn), for which the Potency in assay [2] is 1.41 µM (active).

For `Cn1cc(-c2cnn3c(N)c(Br)c(C4CCCNC4)nc23)cn1` (stereo not drawn), the Potency entry in assay [2] was “inactive”.
